Whole data set: some 33,000 sequences, median “E-score (-0.5 to 0.5)” near -0.015, cut for the highest 2% near 0.3. For the sample, the highest values were picked, then their nearest neighbours and some sequences at random.
The sequences below were run against T1, Abf1 (UniProt P14164) (assay: PBM E-score (8-mer binding enrichment) (E-score (-0.5 to 0.5)); higher = stronger / more preferred TF binding). Details: protein concentration: 200 nM; construct: GST-full length.
T1 sequence: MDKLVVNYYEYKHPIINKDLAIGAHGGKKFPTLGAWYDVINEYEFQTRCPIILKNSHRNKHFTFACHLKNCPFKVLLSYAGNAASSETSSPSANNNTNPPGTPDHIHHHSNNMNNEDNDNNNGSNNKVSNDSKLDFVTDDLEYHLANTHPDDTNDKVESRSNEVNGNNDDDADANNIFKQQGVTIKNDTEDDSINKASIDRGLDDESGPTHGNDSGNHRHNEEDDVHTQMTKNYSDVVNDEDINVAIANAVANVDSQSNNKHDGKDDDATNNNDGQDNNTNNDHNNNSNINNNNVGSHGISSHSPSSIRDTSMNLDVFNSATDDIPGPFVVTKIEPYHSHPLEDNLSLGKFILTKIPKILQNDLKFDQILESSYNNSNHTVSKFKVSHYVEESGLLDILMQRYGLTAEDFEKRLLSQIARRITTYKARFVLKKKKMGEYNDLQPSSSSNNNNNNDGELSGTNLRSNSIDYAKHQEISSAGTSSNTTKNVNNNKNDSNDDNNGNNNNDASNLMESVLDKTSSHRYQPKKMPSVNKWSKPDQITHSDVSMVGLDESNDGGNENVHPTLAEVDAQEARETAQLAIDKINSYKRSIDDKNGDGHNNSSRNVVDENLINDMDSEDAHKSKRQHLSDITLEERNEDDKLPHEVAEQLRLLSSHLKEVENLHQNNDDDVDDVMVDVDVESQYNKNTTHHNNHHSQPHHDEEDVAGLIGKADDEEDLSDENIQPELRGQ
Method in brief: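 The E-score, a modified Wilcoxon-Mann-Whitney statistic, was computed by the Universal PBM Analysis Suite for every ungapped eight-base word pooled with its reverse complement. Scans behind it were normalised with masliner after bound GST-tagged yeast transcription factors were detected with fluorescent anti-GST. The proteins, at about 100-200 nM, had been applied to universal all-10-mer Agilent arrays made double-stranded by primer extension.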

Row | Sequence | PBM E-score
1 | GTCGTACA | 0.383
2 | AACACTGC | -0.155
3 | ACGTGTGA | 0.213
4 | GCACACGA | 0.303
5 | ACTCGAGA | -0.0317
6 | AAGACGAA | 0.223
7 | CGTAAATA | 0.299
8 | TCGTGGAA | 0.336
9 | ATATCATA | 0.33
10 | ACGACTAG | 0.0858
11 | AGTGATTA | 0.351
12 | CATACGAG | 0.171
13 | TGATCCCA | -0.0944
14 | ATGACAAT | 0.344
15 | TGTACCAA | 0.0776
16 | CTGGACCC | -0.279
17 | ATATACCA | 0.173
18 | CGTTCGAA | 0.311
19 | AGGTGAGG | 0.115
20 | ATATGATG | 0.191
21 | AATGATGA | 0.282
22 | CAGTAATG | -0.0287
23 | AGTACATA | 0.0814
24 | ACATGATA | 0.315
25 | ACTCGTAA | 0.173
26 | AGTGTGGA | -0.0464

Row | Sequence | PBM E-score
27 | AAATGACA | 0.358
28 | GCATCGCC | -0.0959
29 | CTATGTCC | -0.022
30 | CATACGAA | 0.267
31 | CCCGGAAC | -0.125
32 | AAATTCGC | 0.0441
33 | AGCCTGAG | -0.27
34 | AAGTGCCA | -0.105
35 | GCGATTTA | 0.114
36 | ACTACGAA | 0.205
37 | ATTGACGC | -0.156
38 | CACTAGCC | 0.144
39 | CCTGTCTC | -0.123
40 | CGTGATGA | 0.31
41 | GATATATA | 0.289
42 | ATACCGAA | 0.189
43 | ATACATTC | 0.0799
44 | GACATTTA | 0.0126
45 | ATACGTGG | 0.155
46 | GCGTGCGA | -0.0331
47 | AAACTCAA | 0.0218
48 | GGGTGACA | 0.257
49 | TCTTGTAA | 0.0644
50 | CGAGGATA | 0.0582
51 | CCACTGGC | -0.107
52 | TCGAACGA | 0.236

Row | Sequence | PBM E-score
53 | GTCATCAC | 0.334
54 | GCGTCGGA | -0.111
55 | AACTGAGA | 0.0232
56 | AGTATATA | 0.31
57 | CGTATATA | 0.357
58 | CTCGTGTA | 0.157
59 | GGTCATTA | 0.134
60 | CGATGATA | 0.305
61 | AATACGGG | 0.202
62 | AATTATCG | 0.178
63 | GCCCTCTA | -0.224
64 | CGGATATA | 0.185
65 | CATCACGC | 0.191
66 | AGTGATGA | 0.366
67 | ATGTCACA | 0.282
68 | ATATGATA | 0.316
69 | CGCATCAA | 0.081
70 | GACTCATA | -0.0291
71 | ACATTAGA | 0.0369
72 | CATATTAA | 0.315
73 | AGCGATAC | 0.202
74 | GATGATCC | 0.0853
75 | AACAGAGA | -0.09
76 | CAAATCGC | -0.0589
77 | GGAGAGCA | -0.253
78 | CACTCGGC | -0.0263

Row | Sequence | PBM E-score
79 | CGAAGGGC | -0.116
80 | ATTATACG | 0.331
81 | GCCGTACC | 0.356
82 | TATGACCA | -0.0211
83 | AGTACGTC | 0.125
84 | TAATGATA | 0.348
85 | AAAGTGAC | 0.343
86 | TCTCTGCA | 0.0379
87 | ACGTAGAA | 0.108
88 | AGCTTGAA | -0.106
89 | GCATCCGA | -0.146
90 | CGCTCACA | -0.0723
91 | GCCATAGA | -0.126
92 | GCCGTTGA | 0.173
93 | CACACGAA | 0.341
94 | CGTGACCA | 0.0961
95 | ATATACGG | 0.339
96 | CAAACGAC | 0.198
97 | GATGGAGA | -0.00795
98 | GCGTGTGA | -0.00541
99 | CCGCGCAC | -0.209
100 | CTGACTCC | -0.131
101 | ACATCACC | 0.353
102 | AATAGTGA | 0.358
103 | GTCATCAA | 0.31
104 | AGAAGTTG | -0.0778

Row | Sequence | PBM E-score
105 | ACATCATC | 0.328
106 | GTGATAAC | 0.371
107 | AAGATAAT | 0.0926
108 | ATATCCAA | 0.149
109 | GGCCGGCA | -0.157
110 | GGCGTATA | -0.0363
111 | AAGGGACC | 0.0128
112 | GATAGGTA | 0.0863
113 | AAATGACC | 0.215
114 | ACCTTGGG | -0.0211
115 | GCGAAGAA | 0.148
116 | CTTAGCGA | 0.0369
117 | CGCGGCGC | -0.00706
118 | CCACCAGC | 0.0706
119 | CAGTGACG | 0.239
120 | ACATGATG | 0.119
121 | ATAATGAC | 0.258
122 | GAGCCTAC | -0.171
123 | ATTTAGCA | 0.193
124 | CTTGTCAC | 0.357
125 | GCTTCGCC | -0.147
126 | CAATGATG | 0.106
127 | ACCGTATA | 0.384
128 | CACGGTGA | 0.308
129 | CGCGCCTC | -0.14
130 | ATCGTGTA | 0.376

Row | Sequence | PBM E-score
131 | AAATATGT | 0.334
132 | AGGGCTTC | 0.0312
133 | CTACAAAA | 0.139
134 | ACATACCT | -0.0525
135 | CTCACTGC | -0.0817
136 | ATCGTTGA | 0.208
137 | CGATCACA | 0.161
138 | ACGACTAT | 0.298
139 | AATCCAGG | 0.0662
140 | GACATCAA | 0.178
141 | TACCGTCA | 0.262
142 | GTGCACGA | 0.187
143 | ATTCGTAC | 0.408
144 | GCGAGAAC | -0.095
145 | AGATGCAT | -0.058
146 | ATGACAAG | 0.282
147 | CACAAAGA | 0.0323
148 | ACGATAGG | 0.233
149 | AGGCTCTG | -0.089
150 | GCCGTAGA | 0.371
151 | ATTTATCC | 0.317
152 | GGAATACA | -0.0854
153 | AAATGAAA | 0.214
154 | GCACAGCC | -0.204
155 | ACAGTCGC | -0.0877
156 | ATGATCCA | 0.0885

Row | Sequence | PBM E-score
157 | AGTATGAC | 0.186
158 | GTCACTGA | 0.253
159 | AGAAACGC | -0.132
160 | CCGGGCCG | -0.129
161 | CTAACGAC | 0.263
162 | ATACGTAC | 0.165
163 | AGACGTCA | 0.107
164 | CCGTACCC | 0.267
165 | CCTGTGTC | -0.275
166 | AGAATGTC | 0.188
167 | AGGATCAT | 0.0179
168 | ATGGGGAA | -0.104
169 | GCGCTGTA | -0.132
170 | ACTAAGTG | 0.108
171 | CGACATCA | 0.315
172 | GATGTCCC | 0.209
173 | GATGACAA | 0.369
174 | ACGACAGG | 0.05
175 | ATTATACC | 0.217
176 | TATCACCA | 0.364
177 | CTTAGGGC | -0.183
178 | GGGCGCGA | 0.0618
179 | AGAGCGTC | 0.0295
180 | TATGATGA | 0.313
181 | CCATACGA | 0.283
182 | ATTGATAG | -0.0465

Row | Sequence | PBM E-score
183 | AAAATCCC | -0.0966
184 | ATGGGGTA | -0.00916
185 | CGACGACA | 0.311
186 | CCAGGATA | 0.126
187 | TTGATAAA | 0.23
188 | ATGATTGC | 0.0463
189 | CCGGTTCC | -0.286
190 | AAAATGAA | 0.056
191 | AATCATCT | 0.184
192 | ATTACGGG | -0.0226
193 | CTCATTAA | 0.148
194 | CTCGTGCC | -0.0761
195 | AAAGATCA | 0.164
196 | CAAGATGC | 0.148
197 | GAATGATA | 0.397
198 | TGATTCAA | 0.0649
199 | AACATTTA | 0.0911
200 | AATCATGA | 0.274
201 | CTAGGAAG | -0.18
202 | CACCCTGG | -0.33
203 | ACATGATC | 0.292
204 | ACGAAAGG | 0.276
205 | AACCCTAA | 0.00952
206 | GAATATCC | 0.0475
207 | CATGTAAG | -0.112
208 | ACGTTGGA | 0.142

Row | Sequence | PBM E-score
209 | AATTGTCA | 0.335
210 | GCTTCGGA | 0.0157
211 | CCGTATGA | 0.408
212 | TCGTGAGA | 0.263
213 | ATAACCAT | 0.0871
214 | AATCGTAA | 0.145
215 | CTCGTTGA | 0.0588
216 | ATGACAGG | -0.0297
217 | TACCGCGA | -0.111
218 | ACGTACAG | -0.0233
219 | GACAGGAA | 0.0498
220 | CACGTGCA | 0.139
221 | GCGATAAC | 0.158
222 | GATCAACC | 0.005
223 | GGTTGGAA | -0.166
224 | GCGTATCA | 0.109
225 | TCCGAAGA | -0.0522
226 | ACACTACA | 0.169
227 | CACGTCAG | 0.0977
228 | CTAAGCGA | -0.0187
229 | CCGCATTC | 0.00443

Source: the supplement of paper PMC3334620
